{
  "source": "PubChem BioAssay AID2716",
  "about": "(Broad Institute, 2010)",
  "note": "About 3,300 (1%) of roughly 320,000 compounds were called active. The sample as a whole holds a higher share of actives than the screen did. Unmarked numbers belong to inactive results.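 Rule for the calls: active = every valid replicate shows activation above 250% relative to neutral control wells; inactive = the rest, any valid replicate at or below 250%.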",
  "data": [
    {"test": "restored growth of temperature-sensitive Mot1-301 yeast – S. cerevisiae, ATP luminescence, 38.5C, SUMOylation pathway inhibitor project, primary screen (AID 2716);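 note: OY570 slx delta 5 strain wells were the positive control but not used for scaling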", "conditions": "S. cerevisiae Mot1-301 growth rescue, at 18.8 µM, active compounds read high, percent above DMSO median, 100 means doubled", "values": [
      {"smiles": "C/C(CC(C)C)=N\\Oc1nc(C)cc(C)n1", "growth rescue": "-10.5%"},
      {"smiles": "S=C(Nc1ccc(Br)cc1Cl)N1CCC2(CC1)OCCO2", "growth rescue": "14%"},
      {"smiles": "Cn1cc([N+](=O)[O-])c(C(=O)Nc2ccc3c(c2)OCCO3)n1", "growth rescue": "-2.5%"},
      {"smiles": "O=C(c1ccc(F)cc1)n1c(=S)nc2ccccn21", "growth rescue": "-34.1%"},
      {"smiles": "COc1ccc(C(=O)COC(=O)CN2C(=O)C3CC=CCC3C2=O)c(OC)c1", "note": "(stereo not given)", "growth rescue": "9.86%"},
      {"smiles": "C#CCOCCOCCOCCNc1nc(N2CCN(C(=O)[C@H](CCC(=O)O)n3cc(CN)nn3)CC2)nc(N2CCN(C(=O)[C@H](CCC(=O)O)n3cc(CN)nn3)CC2)n1", "growth rescue": "-22.6%"},
      {"smiles": "Cc1ccc(N(C(=O)c2ccc(CN3CCOCC3)o2)C(C(=O)NCCC(C)C)c2cccs2)c(C)c1", "note": "(stereo not given)", "growth rescue": "-1.16%"},
      {"smiles": "CCOc1ccc(C(C)C)cc1S(=O)(=O)n1nc(C)cc1C", "growth rescue": "-14.9%"},
      {"smiles": "O=C(NCc1ccc(Cl)cc1)C(=O)NCC1CCCN1S(=O)(=O)c1cccs1", "note": "(stereo not given)", "growth rescue": "-0.245%"},
      {"smiles": "CC(C)C(NC(=O)c1ccc(Cl)cc1)C(=O)O", "note": "(stereo not given)", "growth rescue": "5.56%"},
      {"smiles": "Cc1cc(Nc2ccc(C(=O)N3CCCCC3)cc2)c2cccc(C)c2n1", "growth rescue": "397%"},
      {"smiles": "O=C(Nc1ccccc1F)c1ccc2c(c1)OCO2", "growth rescue": "3.63%"},
      {"smiles": "O=C(COc1ccc2c3c(c(=O)oc2c1)CCC3)NC1CCCCC1", "growth rescue": "5.16%"},
      {"smiles": "CC1CCCCN1C(=O)Cn1c(=O)oc2cc(S(=O)(=O)N3CCCCC3)ccc21", "note": "(stereo not given)", "growth rescue": "12%"},
      {"smiles": "O=C(CNC(=O)c1ccco1)NNC(=O)c1ccc(Br)cc1", "growth rescue": "19.3%"},
      {"smiles": "CC1CN(C(=S)Nc2cccc(F)c2)CC(C)O1", "note": "(stereo not given)", "growth rescue": "-11.7%"},
      {"smiles": "CCN(C(=O)COC(=O)Cc1c(F)cccc1Cl)c1c(N)n(Cc2ccccc2)c(=O)[nH]c1=O", "growth rescue": "-1.24%"},
      {"smiles": "COc1cccc(NC(=O)COc2cccnc2[N+](=O)[O-])c1", "growth rescue": "8.97%"},
      {"smiles": "O=C(Oc1ccccc1Cl)c1ccc(N2CCOCC2)c([N+](=O)[O-])c1", "growth rescue": "334% (active)"},
      {"smiles": "COC(=O)c1sccc1NC(=O)CC1C(=O)NCCN1C(=O)Nc1ccc(F)cc1F", "note": "(stereo not given)", "growth rescue": "848% (active)"},
      {"smiles": "Cc1ccc(Cn2c(SCC(=O)N/N=C/c3ccccc3OCC(=O)O)nc3ccccc32)cc1", "growth rescue": "29.2%"},
      {"smiles": "COc1cc(Cl)c(C)cc1NC(=O)CSc1nnc(CN2CCCC2)o1", "growth rescue": "50.1%"},
      {"smiles": "COc1ccccc1CNS(=O)(=O)c1cc2c3c(c1)CCC(=O)N3CCC2", "growth rescue": "-12.2%"},
      {"smiles": "CCOc1ccc(Oc2nc(C)cc(OC)n2)nn1", "growth rescue": "-10.1%"},
      {"smiles": "COC(=O)C1(S(=O)(=O)C2(C(=O)OC)CCCC2)CCCC1", "growth rescue": "-10%"},
      {"smiles": "Cc1ccc(-n2c(SCC(=O)Nc3ccc4c(c3)OCO4)nnc2-c2ccccn2)cc1", "growth rescue": "-3.71%"},
      {"smiles": "CCN1CCCC1CNC(=O)Cn1cnc2ccc(S(=O)(=O)N3CCC(C)CC3)cc2c1=O", "note": "(stereo not given)", "growth rescue": "572% (active)"},
      {"smiles": "CCN(CC)C(=O)CSC(Nc1cccc(F)c1)=C(C#N)C#N", "growth rescue": "643% (active)"},
      {"smiles": "O=C(Nc1ccccn1)C1CCN(S(=O)(=O)c2ccc3c(c2)OCCO3)CC1", "growth rescue": "-4.76%"},
      {"smiles": "O=c1[nH]n2c(=O)c3c([nH]c2c1N=Nc1ccccc1)CCC3", "growth rescue": "-13.5%"},
      {"smiles": "COc1ccccc1/C=C/C(=O)NC1CC2CCC1C2", "note": "(stereo not given)", "growth rescue": "-19.4%"},
      {"smiles": "CCc1nn(-c2cc(Oc3cccc4ccccc34)nc(-c3ccccc3)n2)c(N)c1C#N", "growth rescue": "20.3%"},
      {"smiles": "CCOCCCNCc1ccc(OCc2ccc(F)cc2)c(OC)c1", "growth rescue": "445% (active)"},
      {"smiles": "Cc1ccc(N2C(=O)CC(Sc3ncn[nH]3)C2=O)cc1", "note": "(stereo not given)", "growth rescue": "287% (active)"},
      {"smiles": "CCc1cc(C(=O)Nc2nnc(C3CC3)s2)sc1C", "growth rescue": "-5.84%"}
    ]}
  ]
}
